From PubChem BioAssay AID1053175 (ICCB-Longwood Screening Facility, Harvard Medical School, 2014)
Where “and” joins values, the source holds several entries; their conditions need not be identical. Equal entries are not always repeated. Hit rate of the full screen: of about 330,000 compounds, about 700 (0.21%) were called active.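 Rule for the calls: active = OD600 absorbance below the run mean of sample wells minus 3.6 SD, in any replicate (cut at about 0.56 in these data); inactive = the rest.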 What follows is part of a selection rich in actives, with near analogues and random picks from the rest.

Test: antibacterial activity against Escherichia coli – OD600, primary screen (AID 1053175)
Settings: Escherichia coli growth, OD600, 23 h; active compounds read low
For `CCOC(=O)C1C2COc3ccc(Cl)cc3C2N2C(=O)c3ccc(C)cc3NC(=O)[C@@]12C` (some centres not stated), the OD600 absorbance was 0.705 (inactive). For `Cc1cccc(NC(=S)NC23CN4CN(CN(C4)C2)C3)c1`, the OD600 absorbance was 0.691 (inactive). In the case of `O=C(C=Cc1cccs1)N1CCC2(CC1)Oc1ccc(F)cc1C(=O)C21CC(c2ccccc2)=NO1` (configuration not stated), the OD600 absorbance is reported as 0.718 (inactive). For `S=c1[nH]nc(-c2ccncc2)n1N=Cc1ccccc1`, the OD600 absorbance was 0.705 (inactive). With `COc1cc(NS(=O)(=O)c2ccc(NC(=O)c3ccc([N+](=O)[O-])cc3)cc2)ncn1` the OD600 absorbance was 0.659 (inactive). For `COc1ccc(C=NNC(=O)c2ccccc2[N+](=O)[O-])cc1CN1CCc2cc(OC)c(OC)cc2C1C` (configuration not stated), the OD600 absorbance was 0.712 (inactive). In the case of `O=C(NNC(=O)C1CCCC1)c1ccc(F)cc1`, the OD600 absorbance is reported as 0.706 (inactive). In the case of `Cc1cccc(NC(=S)Nc2ccc(Cl)c(Cl)c2)c1`, the OD600 absorbance is reported as 0.495 (active). With `O=C(NN=Cc1ccc(O)cc1)c1ccc(COc2cc(Cl)ccc2Cl)o1` the OD600 absorbance was 0.778 (inactive). For `Cc1ccc(C(=O)NN=Cc2c[nH]c3ccccc23)o1`, the OD600 absorbance was 0.69 (inactive). For `COC(=O)c1cc(C(=O)NC(C)C2CC3CCC2C3)cc([N+](=O)[O-])c1` (configuration not stated), the OD600 absorbance was 0.52 (active). In the case of `CCOc1ccccc1C(=O)NN=Cc1coc2ccc(Cl)cc2c1=O`, the OD600 absorbance is reported as 0.656 (inactive). In the case of `CCNC(=S)NN=C(C)c1cc2ccccc2o1`, the OD600 absorbance is reported as 0.669 (inactive). In the case of `c1ccc(Cc2ccc(OCCn3ccnc3)cc2)cc1`, the OD600 absorbance is reported as 0.583 (inactive). For `CCNS(=O)(=O)c1ccc(NC(=O)Nc2cccc(C(F)(F)F)c2)cc1`, the OD600 absorbance was 0.51 (active). With `CCc1c(Nc2ccccc2Cl)nc(N)[nH]c1=O` the OD600 absorbance was 0.475 (active). For `C#CCOc1ccc(C=NNC(=O)c2cccnc2)cc1OCC`, the OD600 absorbance was 0.679 (inactive). With `CCCCn1c(C=NNc2nc3ccccc3[nH]2)nc2ccccc21` the OD600 absorbance was 0.684 (inactive). With `C=CCSc1nsc(NC(=O)Nc2cccc(C(C)=O)c2)n1` the OD600 absorbance was 0.61 (inactive). With `COc1cc(C(C)=NNC(=O)c2cccc(S(=O)(=O)N3CCCC3)c2)cc(OC)c1OC` the OD600 absorbance was 0.705 (inactive). In the case of `Cc1cc(C)cc(C(=O)NC2C(=O)N3C(C(=O)O)=C(CSc4nnc(C)s4)CSC23)c1` (configuration not stated), the OD600 absorbance is reported as 0.684 (inactive). For `CC(=O)NC(=S)Nc1ccc(NC(=S)NC(=O)c2ccc([N+](=O)[O-])cc2)cc1`, the OD600 absorbance was 0.699 (inactive). For `CCNC(=S)N1CCN(C(=O)c2ccco2)CC1`, the OD600 absorbance was 0.73 (inactive). For `CC(C)=CCC[C@](C)(OC1OC(COC2OCC(O)C(O)C2O)C(O)C(O)C1O)C1CC[C@]2(C)C1C(O)CC1[C@@]3(C)CCC(OC4OC(CO)C(O)C(O)C4O)C(C)(C)C3CC[C@]12C` (some centres not stated), the OD600 absorbance was 0.621 (inactive). In the case of `CC1(C)CC2CC(C)(CN2C=Nc2sc3c(c2C#N)CC(C)(C)NC3(C)C)C1` (configuration not stated), the OD600 absorbance is reported as 0.649 (inactive). In the case of `CCn1cc(C(=O)NCCC(=O)NCCO)c(=O)c2cc3c(cc21)OCO3`, the OD600 absorbance is reported as 0.65 (inactive). With `CC(Oc1ccccc1)C(=O)NN=Cc1ccccn1` (configuration not stated) the OD600 absorbance was 0.654 (inactive). For `Cc1cccc(C(=O)OCC(=O)NC(C)C2CC3CCC2C3)c1O` (configuration not stated), the OD600 absorbance was 0.676 (inactive). With `O=C(O)c1cc(O)c2c(c1)C(C1c3cc(C(=O)O)cc(O)c3C(=O)c3c(OC4OC(CO)C(O)C(O)C4O)cccc31)c1cccc(OC3OC(CO)C(O)C(O)C3O)c1C2=O` (configuration not stated) the OD600 absorbance was 0.667 (inactive). For `CCOC1OC(C(=O)NCc2nc3ccccc3[nH]2)=CC(c2cn(C(C)=O)c3ccccc23)C1CCCO` (configuration not stated), the OD600 absorbance was 0.677 (inactive) and 0.601 (inactive). In the case of `CCC(C)N1CCC2(CC1)N=c1c(c3c4c5c(C)c(O)c3c(O)c1=NC(=O)C(C)=CC=CC(C)C(O)C(C)C(O)C(C)C(OC(C)=O)C(C)C(OC)C=CO[C@@](C)(O5)C4=O)N2` (some centres not stated), the OD600 absorbance is reported as 0.076 (active). For `CNc1nc(C)nc(NN=Cc2ccccc2)n1`, the OD600 absorbance was 0.682 (inactive). In the case of `C/[N+]([O-])=C\c1ccc([N+](=O)[O-])o1`, the OD600 absorbance is reported as 0.0665 (active). In the case of `O=C(NN=C/C(Br)=C\c1ccccc1)c1n[nH]c2c1CCC2`, the OD600 absorbance is reported as 0.619 (inactive). With `Cc1cccc(C)c1NC(=S)N(Cc1cccnc1)Cc1ccccc1Cl` the OD600 absorbance was 0.706 (inactive). In the case of `OC(CNCC1CCCO1)Cn1c2ccc(Br)cc2c2cc(Br)ccc21` (configuration not stated), the OD600 absorbance is reported as 0.547 (active). For `CCN1C(Nc2ccccc2)=NCC1CC(C)C` (configuration not stated), the OD600 absorbance was 0.698 (inactive). In the case of `CCn1c(/C=C/c2ccc([N+](=O)[O-])o2)nc2ccccc2c1=O`, the OD600 absorbance is reported as 0.629 (inactive). For `CC(=NNC(=O)c1ccccc1[N+](=O)[O-])c1c(O)cc(C)oc1=O`, the OD600 absorbance was 0.635 (inactive). With `O=C(COC(=O)c1ccc(F)cc1)NCC1COc2ccccc2O1` (configuration not stated) the OD600 absorbance was 0.688 (inactive). For `CCc1ccc(C=NNC(=O)Cc2ccc(OC)c(OC)c2)s1`, the OD600 absorbance was 0.627 (inactive). In the case of `COC(=O)Oc1ccc(C=NNC(=O)CN(c2ccccc2Br)S(C)(=O)=O)cc1OC`, the OD600 absorbance is reported as 0.67 (inactive). For `CC(C=NNC(=O)c1ccc2c(c1)OCO2)c1ccccc1` (configuration not stated), the OD600 absorbance was 0.695 (inactive). With `Cc1nn(-c2ccccc2)c(C)c1C=Nn1c(-c2ccccc2Br)n[nH]c1=S` the OD600 absorbance was 0.624 (inactive). With `COc1cc(C=NNC(=O)c2ccc(=O)[nH]n2)cc(OC)c1OC` the OD600 absorbance was 0.774 (inactive). For `O=C(NN=C1CC(c2ccccc2)Oc2ccccc21)c1ccc(O)cc1` (configuration not stated), the OD600 absorbance was 0.541 (inactive). With `O=C(NN=Cc1ccco1)c1cccs1` the OD600 absorbance was 0.606 (inactive). With `COc1ccc(C2C=CCN(S(=O)(=O)C=Cc3ccccc3)C(Cc3ccccc3)C(=O)N2Cc2ccc(F)cc2)cc1` (configuration not stated) the OD600 absorbance was 0.733 (inactive). With `O=C(NN=Cc1cccn1-c1cccc(C(=O)O)c1)Nc1ccccc1` the OD600 absorbance was 0.627 (inactive). For `O=C(C=Cc1ccccc1)NCCSCc1ccccc1Cl`, the OD600 absorbance was 0.63 (inactive). In the case of `C[C@]12C(=O)N(c3cccc(F)c3)C(=O)N1C1c3ccccc3OCC1C2c1ccccc1` (some centres not stated), the OD600 absorbance is reported as 0.707 (inactive) and 0.703 (inactive). For `COC(=O)C1=C(C)N(Cc2ccco2)C(=O)NC1c1cccc(C(F)(F)F)c1` (configuration not stated), the OD600 absorbance was 0.7 (inactive). With `CCN=c1scc(C)n1N=Cc1cc(Br)c(O)c(OC)c1` the OD600 absorbance was 0.689 (inactive). With `O=C(NN=Cc1cccc2ccccc12)c1cccnc1` the OD600 absorbance was 0.676 (inactive). In the case of `CCOC(=O)C1C2COc3ccccc3C2N2C(=O)N(c3cccc(Cl)c3)C(=O)[C@@]12C` (some centres not stated), the OD600 absorbance is reported as 0.65 (inactive) and 0.728 (inactive). With `CCCN1CCn2c3c(c4cc(Br)ccc42)CCCC31` (configuration not stated) the OD600 absorbance was 0.655 (inactive). In the case of `Fc1ccc(N2CCN(Cc3cnc(Oc4ccc(Br)cc4)s3)CC2)cc1`, the OD600 absorbance is reported as 0.726 (inactive).
